# According to the supplement of paper PMC3334620:
# The full ranking holds about 33,000 sequences; the median of “E-score (-0.5 to 0.5)” is about -0.054, and the highest 2% start at about 0.39. Only a selection was taken, and the highest values are over-represented in it overall.
# Target: Ylr278c (UniProt Q05854)
# Test: PBM E-score (8-mer binding enrichment) (E-score (-0.5 to 0.5)); higher = stronger / more preferred TF binding
# Details: protein concentration: 200 nM; construct: GST-DNA-binding domain
# Method: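 Universal 'all 10-mer' protein binding microarrays (Agilent AMADID 015681) probed with GST-tagged S. cerevisiae TFs (full-length or DBD) made by in vitro transcription/translation (PURExpress), about 100-200 nM. Bound TF was detected with fluorescent anti-GST. Each ungapped 8-mer (which stands for itself and its reverse complement) is scored by the PBM enrichment score (E-score), a modified Wilcoxon-Mann-Whitney statistic from -0.5 to +0.5, computed with the Universal PBM Analysis Suite. Scale: above 0.35 generally sequence-specific binding.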
# Sequence of UniProt Q05854 (Q05854 whole entry): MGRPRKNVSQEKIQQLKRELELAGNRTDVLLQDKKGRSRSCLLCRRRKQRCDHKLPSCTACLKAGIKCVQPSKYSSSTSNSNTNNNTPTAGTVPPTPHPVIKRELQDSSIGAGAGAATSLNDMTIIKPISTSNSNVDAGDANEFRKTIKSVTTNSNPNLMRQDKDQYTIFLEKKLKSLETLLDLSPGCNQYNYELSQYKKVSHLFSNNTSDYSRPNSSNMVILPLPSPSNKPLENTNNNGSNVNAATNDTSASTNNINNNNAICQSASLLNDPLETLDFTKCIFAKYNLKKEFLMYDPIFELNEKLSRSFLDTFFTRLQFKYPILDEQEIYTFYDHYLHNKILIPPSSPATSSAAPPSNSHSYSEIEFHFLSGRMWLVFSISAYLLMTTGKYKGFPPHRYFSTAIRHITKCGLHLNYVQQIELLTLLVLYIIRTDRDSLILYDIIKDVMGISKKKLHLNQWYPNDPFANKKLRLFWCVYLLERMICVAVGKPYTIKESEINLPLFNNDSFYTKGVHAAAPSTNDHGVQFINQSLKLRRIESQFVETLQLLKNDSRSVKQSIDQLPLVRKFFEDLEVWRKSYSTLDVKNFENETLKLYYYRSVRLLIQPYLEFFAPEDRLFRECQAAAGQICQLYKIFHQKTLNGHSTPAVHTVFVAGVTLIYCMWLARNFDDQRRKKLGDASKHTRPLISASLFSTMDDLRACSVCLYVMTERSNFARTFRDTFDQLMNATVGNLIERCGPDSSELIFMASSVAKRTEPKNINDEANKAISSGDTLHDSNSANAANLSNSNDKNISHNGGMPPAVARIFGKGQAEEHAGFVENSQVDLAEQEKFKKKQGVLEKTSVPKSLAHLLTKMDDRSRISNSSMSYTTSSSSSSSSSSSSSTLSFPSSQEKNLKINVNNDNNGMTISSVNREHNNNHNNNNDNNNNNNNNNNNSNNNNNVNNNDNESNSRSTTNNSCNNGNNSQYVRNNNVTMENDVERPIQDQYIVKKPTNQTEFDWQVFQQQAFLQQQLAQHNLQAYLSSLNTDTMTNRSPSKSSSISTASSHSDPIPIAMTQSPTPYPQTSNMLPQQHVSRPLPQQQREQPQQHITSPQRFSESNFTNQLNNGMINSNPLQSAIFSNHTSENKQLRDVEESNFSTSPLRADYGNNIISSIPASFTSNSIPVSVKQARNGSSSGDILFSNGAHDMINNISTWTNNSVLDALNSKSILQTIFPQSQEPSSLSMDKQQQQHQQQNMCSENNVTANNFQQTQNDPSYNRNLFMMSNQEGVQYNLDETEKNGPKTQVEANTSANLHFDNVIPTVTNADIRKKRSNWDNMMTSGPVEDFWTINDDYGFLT
row,Sequence,PBM E-score
1,GTTTCGGA,0.4
2,CATATGGC,-0.0951
3,ACCCGGGA,0.307
4,GCCGGGAC,0.255
5,ACTAGCGA,-0.0813
6,ATTATCCC,0.0767
7,GAACCGGC,0.283
8,CGTCCGCC,0.319
9,CATCGGCA,0.284
10,AATCCTGG,-0.0892
11,CAGGAGGC,-0.0031
12,CGTTCGCC,0.145
13,GATCCGTA,0.158
14,ACCTCCAA,-0.209
15,AACGGAAC,0.322
16,CGGACTAA,0.423
17,GACTCCTA,-0.191
18,GTCTCGGA,0.385
19,CATCCCGG,0.342
20,CCGAGTAG,0.197
21,CATCGGAC,0.424
22,CACCTCCA,0.0316
23,ACGGATAA,0.293
24,ACGGATTA,0.205
25,AGCCTACA,-0.0936

row,Sequence,PBM E-score
1,AACCCCGC,0.41
2,CTGGCGGA,0.183
3,ACCGGAGC,0.448
4,AATCGGAC,0.397
5,AGGGCTAA,-0.0787
6,GATCTAAA,0.0142
7,TTCCGCAA,0.298
8,GGGCTCAC,-0.0724
9,ATCGCGTC,-0.0429
10,CAACAAAG,-0.189
11,AGAATTCC,0.283
12,GAGCAAAC,0.0239
13,ACGTGGAT,-0.233
14,CGGGAGAC,0.302
15,AGTCGGCG,0.215
16,CCACTATC,0.00626
17,TACTCCGA,0.479
18,AGCGCGTA,-0.109
19,CCTCCCTC,0.0572
20,ATCGGAGC,0.458
21,ACTGCATC,-0.142
22,CGACACTA,0.102
23,CGGAGTAC,0.462
24,CAACCGGC,0.27
25,CGTGGTAG,-0.0716

row,Sequence,PBM E-score
1,AGATCCGG,0.41
2,CCGGTTGA,0.303
3,AAGGTGGG,-0.161
4,TGTGTCAA,-0.227
5,CCCCTCGC,-0.239
6,ATGTCCGC,0.403
7,GACAATTA,0.0117
8,CGTTAGAC,-0.0149
9,AGTGAGCC,-0.162
10,CTGTCCGC,0.14
11,AAATCTTA,-0.149
12,CGCTCCCA,0.0833
13,CCTCGGTA,-0.0307
14,CAGAGACG,-0.0283
15,CGGACCCG,0.394
16,ACTTCACT,-0.0406
17,CGAAAGGC,0.0796
18,CACTCCGG,0.46
19,GTGCGGAA,0.265
20,TGGTTCAA,-0.118
21,GACCGGAA,0.389
22,AGCTCCTG,-0.0626
23,CTCCGTGC,0.416
24,GTCCGGCA,0.41
25,CCCGCGGC,0.336

row,Sequence,PBM E-score
1,AGGTCCGG,0.418
2,CCGGAAGA,0.421
3,ACCGGACC,0.384
4,CGACCTAG,0.02
5,CGCCATAG,-0.135
6,AGACTTCG,-0.137
7,GGCCGGGA,0.325
8,GTGTCGGA,0.417
9,ACCGGCCG,0.392
10,GAGTCGCC,0.0773
11,AACTCCGT,0.486
12,GAACCGTA,-0.0428
13,AGGAAGTC,-0.156
14,CATCCGTA,0.183
15,ACCAGAGT,-0.219
16,TACCGGTA,0.246
17,AGGAAATA,0.0859
18,ACTTCCGA,0.378
19,AGACCGGA,0.335
20,AAAGCCTT,-0.162
21,CCTCCGAA,0.441
22,CCGCGGAC,0.429
23,ATGCGGAA,0.383
24,CTGCGGGC,0.276
25,CAAAGCTA,-0.093

row,Sequence,PBM E-score
1,AACTCTTC,-0.204
2,AGCCGGGC,0.167
3,CAACCGGA,0.414
4,CCCCCGAA,0.184
5,GCGGAGCA,0.376
6,GCGGCGCC,0.289
7,TCTTATCA,0.0183
8,GAGCATTA,-0.111
9,GCGTCGAA,-0.0135
10,CGGAACTC,0.409
11,CAGCTCCC,-0.153
12,AAATCGGG,0.276
13,GAGTGAGC,-0.125
14,AGAAGAGG,-0.194
15,TAGTCATA,-0.145
16,AGTCGGGG,0.282
17,CAGGTCCG,0.353
18,AACACTTG,-0.16
19,CTCTGCTA,-0.128
20,GACCGAAC,0.122
21,AAGGCCGA,0.4
22,GGGGGTTA,-0.28
23,ACGGACTC,0.304
24,TAAGTGAA,-0.072
25,CTGGAGCC,0.0766

row,Sequence,PBM E-score
1,CAGCCGGG,0.166
2,ACTCCAGA,-0.112
3,TCGGACAA,0.434
4,CCCATAGG,-0.0984
5,GGAGCTCC,0.348
6,TAAGGAAA,-0.131
7,GCAGGAGC,-0.194
8,ACCAGTAA,0.00819
9,GCCGGCGC,0.396
10,CATCCGGG,0.3
11,CCGCCGCA,0.266
12,AGGAACTC,0.0174
13,ACTGCCCT,-0.112
14,AAAAGCCG,0.388
15,TCCCTGAA,-0.217
16,ATCCGATC,0.37
17,CGGCCACG,-0.0321
18,GGCATCTA,-0.0448
19,TATGTTCA,-0.0845
20,GAAGAGAC,0.0662
21,ACATTGGG,-0.122
22,CGCGTTAA,0.0131
23,GTGCCGGA,0.438
24,AAAGATTG,-0.146
25,CGGGAACA,0.192

row,Sequence,PBM E-score
1,TAATCGTA,-0.186
2,CACGTCAA,-0.202
3,GGTCTCTA,-0.21
4,ATCTCCAG,-0.0917
5,ATCCGCCC,0.291
6,ACTCCGCT,0.417
7,GGGAGATA,-0.0385
8,CAGTCCGA,0.402
9,GCCGGAAA,0.428
10,ATCCCGGG,0.392
11,ACTCGGAT,0.251
12,CCCCGAGC,0.219
13,CACCCGGA,0.365
14,AATTCTCA,-0.13
15,GAACCAGC,-0.126
16,ATCCGCAG,0.259
17,CTGAGCTC,0.0823
18,TAGTACGA,-0.0816
19,AAGCTGCC,-0.234
20,GGGATTTA,0.287
21,AGAAATCG,0.0562
22,TTAACCAA,-0.136
23,CGTGATGC,0.073
24,ATTCCAGC,-0.104
25,CGGAGTAG,0.465

row,Sequence,PBM E-score
1,AGTCAACC,-0.0996
2,ACACCCCG,0.241
3,CTTCGGTA,0.0846
4,CGCCGAAC,0.315
5,AAGCCGTG,0.00789
6,GGGAGAGA,-0.201
7,GCGCCGTA,0.231
8,AGCTCACC,-0.00625
9,ACTCTAAT,-0.121
10,ACCCCGAA,0.392
11,AACCGGCG,0.361
12,AGGGGTTA,-0.171
13,CCTCGGAA,0.39
14,GGAGACTA,0.0463
15,CGGGAATA,0.374
16,ACCGAAGA,0.183
17,AGGTCCAA,-0.179
18,AGCTCCCG,0.0891
19,GGAGTTAC,0.399
20,AATCCGGT,0.442
21,ACATTGCA,-0.0533
22,CGGAGCAC,0.391
23,TCCCGGGA,0.398
24,TTCGAAAA,0.0013
25,CGACTCCC,0.0244

row,Sequence,PBM E-score
1,CGGACTTC,0.473
2,CGAACTCC,0.39
3,AAGCGGCG,0.222
4,CGCCTCCA,0.0143
5,CCCCCGGA,0.395
6,CAGTATGG,-0.195
7,CGGCGTTA,0.405
8,ACTAAGGG,-0.0488
9,CCGCCGTC,0.218
10,ACCTCTGA,-0.0775
11,GCCCCGGC,0.259
12,CGGAAGTA,0.342
13,AATTCAAT,-0.026
14,AAGATCTT,0.0756
15,ATCGCCGA,0.373
16,ATACACAT,-0.212
17,ACAACCGT,-0.251
18,CGGCCGAG,0.279
19,ACCGGCCT,0.179
